Measured values reported in PubChem BioAssay (NCATS).
Results filed as inconclusive are left out. The source made the active and inactive calls. Unless noted, calls come from the whole dose curve; as a rule, active = well fitted inhibition curve with a large enough effect; inconclusive = small, poorly fitted or top-dose-only effect; inactive = flat fitted curve, though single readings scatter.

Legend:
[1] = qHTS profiling of the MIPE4 collection as inhibitors of Plasmodium falciparum (HB3) proliferation (AID 743347; call rule not given here); conditions: P. falciparum HB3 in erythrocytes, SYBR Green DNA, 72 h; at 28.5 µM (top of the series) unless noted
How it was run: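 Erythrocytes infected with P. falciparum (0.3% parasitemia, 2.5% hematocrit) incubated with compounds 72 h at 37 C, 5% CO2. Lysis with saponin/Triton buffer containing SYBR Green I, overnight at room temperature in the dark; DNA fluorescence (485/535 nm) normalised to 0.29 uM artemisinin and DMSO.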

[2] = test system: AS120; assay: qHTS profiling for inhibitors of Plasmodium falciparum proliferation (AID 504749); note: nearly all actives have a fitted effect of over 60% in size; note: potency is the fitted concentration of half-maximal effect; conditions: P. falciparum in erythrocytes, SYBR Green DNA, 72 h; series mostly up to 28.7 µM
How it was run: (§1)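 Three-day growth assay of blood-stage parasites in erythrocytes (0.3% parasitemia, 2.5% hematocrit) at 37 C, 5% CO2, quantified by SYBR Green DNA staining after overnight detergent lysis.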

[3] = test system: ATS189; assay: as above; conditions: P. falciparum in erythrocytes, SYBR Green DNA, 72 h; series mostly up to 28.7 µM
How it was run: as §1

[4] = test system: CP185; assay: as above; conditions: P. falciparum in erythrocytes, SYBR Green DNA, 72 h; series mostly up to 28.7 µM
How it was run: as §1

[5] = test system: CP191; assay: as above; conditions: P. falciparum in erythrocytes, SYBR Green DNA, 72 h; series mostly up to 28.7 µM
How it was run: as §1

[6] = test system: CP192; assay: as above; conditions: P. falciparum in erythrocytes, SYBR Green DNA, 72 h; series mostly up to 28.7 µM
How it was run: as §1

[7] = test system: CP194; assay: as above; conditions: P. falciparum in erythrocytes, SYBR Green DNA, 72 h; series mostly up to 28.7 µM
How it was run: as §1

[8] = test system: CP201; assay: as above; conditions: P. falciparum in erythrocytes, SYBR Green DNA, 72 h; series mostly up to 28.7 µM
How it was run: as §1

[9] = test system: CP203; assay: as above; conditions: P. falciparum in erythrocytes, SYBR Green DNA, 72 h; series mostly up to 28.7 µM
How it was run: as §1

[10] = test system: CP247; assay: as above; conditions: P. falciparum in erythrocytes, SYBR Green DNA, 72 h; series mostly up to 28.7 µM
How it was run: as §1

[11] = test system: CP286; assay: as above; conditions: P. falciparum in erythrocytes, SYBR Green DNA, 72 h; series mostly up to 28.7 µM
How it was run: as §1

[12] = test system: CP291; assay: as above; conditions: P. falciparum in erythrocytes, SYBR Green DNA, 72 h; series mostly up to 28.7 µM
How it was run: as §1

[13] = test system: CP305; assay: as above; conditions: P. falciparum in erythrocytes, SYBR Green DNA, 72 h; series mostly up to 28.7 µM
How it was run: as §1

[14] = test system: DFO2036; assay: as above; conditions: P. falciparum in erythrocytes, SYBR Green DNA, 72 h; series mostly up to 28.7 µM
How it was run: as §1

[15] = test system: DIV30; assay: as above; conditions: P. falciparum in erythrocytes, SYBR Green DNA, 72 h; series mostly up to 28.7 µM
How it was run: as §1

[16] = test system: HB3; assay: as above; conditions: P. falciparum in erythrocytes, SYBR Green DNA, 72 h; series mostly up to 28.7 µM
How it was run: as §1

[17] = test system: P94_40; assay: as above; conditions: P. falciparum in erythrocytes, SYBR Green DNA, 72 h; series mostly up to 28.7 µM
How it was run: as §1

[18] = test system: TAB109; assay: as above; conditions: P. falciparum in erythrocytes, SYBR Green DNA, 72 h; series mostly up to 28.7 µM
How it was run: as §1

[19] = test system: TAB113; assay: as above; conditions: P. falciparum in erythrocytes, SYBR Green DNA, 72 h; series mostly up to 28.7 µM
How it was run: as §1

[20] = test system: W2; assay: as above; conditions: P. falciparum in erythrocytes, SYBR Green DNA, 72 h; series mostly up to 28.7 µM
How it was run: as §1

O=C1CC[C@@]2(O)[C@H]3Cc4ccc(O)c5c4C2(CCN3CC2CC2)[C@H]1O5
94.1%: growth, % of control [1]

Cc1ncc(C[n+]2csc(CCO)c2C)c(=O)[nH]1
73.2%: growth, % of control [1]

O=C(O)c1ccccc1-c1c2cc(Br)c(=O)cc-2oc2[c]([Hg])c(O)c(Br)cc12
inactive: Potency [2] | Potency [3] | Potency [4] | Potency [5] | Potency [6] | Potency [7] | Potency [8] | Potency [9] | Potency [10] | Potency [11] | Potency [12] | Potency [13] | Potency [14] | Potency [15] | Potency [16] | Potency [17] | Potency [18] | Potency [19] | Potency [20]

CC(C)[C@@]1(NC(=O)[C@H]2CC3c4cccc5[nH]cc(c45)C[C@H]3N(C)C2)O[C@@]2(O)C3CCCN3C(=O)[C@@H](Cc3ccccc3)N2C1=O (stereo not given in full)
active: Potency [2] 0.891 µM | Potency [3] 2.82 µM | Potency [4] 10 µM | Potency [5] 5.01 µM | Potency [6] 7.57 µM | Potency [7] 6.75 µM | Potency [8] 10.7 µM | Potency [9] 6.75 µM | Potency [10] 8.91 µM | Potency [11] 3.98 µM | Potency [12] 10.7 µM | Potency [13] 6.75 µM | Potency [14] 7.08 µM | Potency [15] 1.51 µM | Potency [16] 2 µM | Potency [17] 2 µM | Potency [18] 4.47 µM | Potency [19] 3.55 µM | Potency [20] 0.953 µM
